26 compounds from PubChem BioAssay (NCATS) can be followed below.

Structures are written as SMILES. Where “and” joins values, the source holds several entries; their conditions need not be identical. Identical values can stand only once. Results filed as inconclusive are left out. A number with no mark means an inactive call. Calls of active or inactive are those of the source. Calls follow the shape of the dose curve; as a rule, active = well fitted curve in the direction sought with a large enough effect; inconclusive = small, poorly fitted or top-dose-only effect, or another doubt; inactive = no such curve, though single readings can be large; an effect the other way counts as inactive or inconclusive. Where a SMILES comes first, the peptide text is derived from it. [ ]: non-standard residue; d: D form. ξ: configuration not given here. ξPhe(βξ-Me) = CC(c1ccccc1)C(N)C(=O)O; GABA = NCCCC(=O)O

Assay [1] is described as follows: Primary qHTS for inhibitors of nuclear receptor binding SET domain protein 2 (NSD2) in an isogenic RCH-ACV NSD2 p.E1099K mutant (9B) (AID 1645876).
Assay [2] in a line: Primary qHTS for inhibitors of nuclear receptor binding SET domain protein 2 (NSD2) in an RCH-ACV wild type WT cells (2C) (AID 1645877).
% is scaled to controls: 0 for no effect and ±100 for the full control effect; potency is read from the fitted curve at half-maximal effect.
Also: nearly all actives have a fitted effect of over 70% in size.

`CC(O)(CC(=O)O)CC(=O)O[C@@H]1[C@@H](O)[C@H](OCCc2ccccc2)O[C@H](CO)[C@H]1O` (some centres not stated): the Potency result in assay [1] and in assay [2] was “inactive” each time.
Take `CC1CCC2(C(=O)OC3OC(COC4OC(CO)C(O)C(O)C4O)C(O)C(O)C3O)CCC3(C)C(=CCC4C5(C)CCC(O)C(C)(C(=O)O)C5CCC43C)C2C1(C)O` (configuration not stated): in assay [1], the activity change, negative = viability loss is 1.95% [at 9.23 µM]. In assay [2], the activity change, negative = cell killing is 2.11% [at 9.23 µM].
Regarding `C=CC(C)(C)C12CC3C(=O)NC(Cc4cnc[nH]4)C(=O)N3C1Nc1ccccc12` (configuration not stated), the Potency entry in assay [1] and in assay [2] was “inactive” throughout.
Turning to `CC(C)CC1(C(=O)OCc2ccc(O[C@@H]3O[C@H](CO)[C@@H](O)[C@H](O)[C@H]3O)cc2)CC(=O)OC(C(=O)O)CC(=O)OCC2OC(O1)C(OC(=O)/C=C/c1ccc(O)cc1)C(O)C2O` (some centres not stated), the activity change, negative = viability loss in assay [1] is 1.01% [at 9.23 µM]. Moreover, the activity change, negative = cell killing in assay [2] is 0.208% [at 9.23 µM].
For the compound `CC(C)CC1NC(=O)C(C(C)c2ccccc2)NC(=O)C(C(C)C)NC(=O)C(C)NC(=O)CCCNC(=O)C(Cc2c[nH]c3ccccc23)NC(=O)C(C)NC1=O` (stereo not drawn) (cyclo([GABA]AV[ξPhe(βξ-Me)]LAW); configuration not given here), the Potency entry in assay [1] and in assay [2] was “inactive” in each case.
For `COC(=O)C1=C[C@@H](O)[C@@H](O)[C@H](O[C@@H]2O[C@H](COC(=O)/C=C/c3ccccc3)[C@@H](O)[C@H](O)[C@H]2O)C1`, the Potency entry in assay [1] and in assay [2] was “inactive” each time.
On to `CC(/C=C/[C@]1(O)[C@@]2(C)CO[C@@]1(C)C[C@@H](O)C2)=C\C(=O)O[C@@H]1O[C@H](CO)[C@@H](O)[C@H](O)[C@H]1O`, for which the Potency entry in assay [1] and in assay [2] was “inactive” in each case.
Consider `OC[C@H]1O[C@@H](OC(CCCCc2ccc(O)cc2)CCc2ccc(O)cc2)[C@H](O[C@@H]2OC[C@](O)(CO)[C@H]2O)[C@@H](O)[C@@H]1O` (some centres not stated), for which the Potency result in assay [1] and in assay [2] was “inactive” each time.
On to `CC1(C)CC2C(C1)C1(C)CCC13OC3(CO)C2O` (configuration not stated), for which the Potency entry in assay [1] and in assay [2] was “inactive” in each case.
For `COc1cc2c(cc1O)C1(OC)Cc3ccc4c(c3C1N(C)CC2)OCO4` (configuration not stated), the Potency result in assay [1] and in assay [2] was “inactive” each time.
`C=C[C@H]1[C@H](O[C@@H]2O[C@H](CO)[C@@H](O)[C@H](O)[C@H]2O)OC=C(C(=O)OC)[C@H]1C[C@@H]1N[C@H](C(=O)O)Cc2c1[nH]c1ccccc21`: the Potency result in assay [1] and in assay [2] was “inactive” each time.
Regarding `CC1(C)CC[C@]2(C(=O)O)CC[C@]3(C)C(=CCC4[C@@]5(C)CCC(O[C@@H]6OC[C@H](O)[C@H](O)[C@H]6O[C@@H]6O[C@H](CO)[C@@H](O)[C@H](O)[C@H]6O)[C@@](C)(CO)C5CC[C@]43C)[C@@H]2C1` (some centres not stated), the Potency result in assay [1] and in assay [2] was “inactive” each time.
As to `O=C(/C=C/c1ccc(O)cc1)OC[C@H]1O[C@@H](OC(=O)/C=C/c2ccccc2)[C@H](O)[C@@H](O)[C@@H]1O`, the Potency entry in assay [1] and in assay [2] was “inactive” throughout.
On to `CC(=O)c1c(O)cc2c(c1C)C(=O)CC(O)C2` (configuration not stated), for which the Potency entry in assay [1] and in assay [2] was “inactive” each time.
Consider `CC1CCC23COC(=O)C2=CC(O)CC3C1(C)CCC1=CC(=O)OC1O` (configuration not stated), for which the Potency entry in assay [1] and in assay [2] was “inactive” in each case.
For the compound `C[C@@H]1C/C=C/C=C\C=C\C=C\[C@H](O[C@@H]2O[C@H](C)[C@@H](O)[C@H](N)[C@@H]2O)C[C@@H]2O[C@](O)(C[C@@H](O)C[C@H]3O[C@@H]3/C=C/C(=O)O1)C[C@H](O)[C@H]2C(=O)O`, the Potency entry in assay [1] and in assay [2] was “inactive” in each case.
On to `CCC1CC2C(C)=CC3CCCCC3C2(C)C2(OC(=O)C(C)(O)OC2=O)O1` (configuration not stated), for which the Potency result in assay [1] and in assay [2] was “inactive” in each case.
Take `COC1(CC(C)C)NC(=O)C(O)(Cc2ccccc2)NC1=O` (configuration not stated): the Potency result in assay [1] and in assay [2] was “inactive” in each case.
Take `C=C1CC[C@H]2[C@@](C)(CCC(O)[C@@]2(C)CO)[C@@H]1C/C=C(/C(=O)O)C(O)CO` (some centres not stated): the Potency entry in assay [1] and in assay [2] was “inactive” throughout.
Consider `CC1(CO)CC[C@]2(C(=O)O[C@@H]3O[C@H](CO)[C@@H](O)[C@H](O)[C@H]3O)CC[C@]3(C)C(=CCC4[C@@]5(C)C[C@H](O)[C@H](O[C@@H]6OC[C@@H](O)[C@H](O)[C@H]6O)[C@@](C)(CO)C5CC[C@]43C)C2C1` (some centres not stated), for which the activity change, negative = viability loss in assay [1] is 1.64% [at 9.23 µM]. The outcome in assay [2] is “inactive [at 9.23 µM]”.
For the compound `O=C1NCc2nc3ccccc3c(=O)n2C1Cc1c[nH]c2ccccc12` (configuration not stated), the Potency result in assay [1] and in assay [2] was “inactive” in each case.
Consider `CN(NC(=O)CC(=O)NN(C)C(=S)c1ccccc1)C(=S)c1ccccc1`, for which the Potency in assay [1] was 40.9 nM (active) and 8.3 nM (active); in assay [2], 40.9 nM (active) and 9.3 nM (active).
Turning to `CC1=CCC2C(C)(CO)CCCC2(CO)C1CO` (configuration not stated), the Potency entry in assay [1] and in assay [2] was “inactive” throughout.
Consider `C/C=C(/C)C(=O)O[C@H]1C=C(C)C[C@H](OC(=O)c2ccc(O)cc2)C2[C@](O)(C(C)C)CC[C@@]21C` (some centres not stated), for which the Potency result in assay [1] and in assay [2] was “inactive” throughout.
With `COC(=O)CC1(O)C(=O)Nc2ccccc21` (configuration not stated), the Potency entry in assay [1] and in assay [2] was “inactive” each time.
Consider `CC1=CC(=O)CC(C)(C)C1(O)CCC(C)O` (configuration not stated), for which the Potency result in assay [1] and in assay [2] was “inactive” throughout.
